From PubChem BioAssay AID372 (MTDP, 2006)
The whole screen tested about 100,000 compounds, of which about 770 (0.77%) were called active. Rule as the data show it: active = inhibition above about 50%; inactive = the rest. The sample as a whole holds a higher share of actives than the screen did.

biological target: Gag-Pol polyprotein (Human immunodeficiency virus type 1 group M subtype B (isolate HXB2)) (UniProt P04585); test: RNase H inhibition, HIV 1 Gag Pol polyprotein, FRET biochemical assay, screening (AID 372); conditions: HIV-1 RT RNase H, FRET RNA/DNA substrate fluorescence; at 10 µM; stronger effect = higher value

| Structure (SMILES) | inhibition |
| --- | --- |
| c1ccc(CNc2nc(-c3ccccc3)cc(-c3ccccc3)n2)cc1 | 15% (inactive) |
| O=C1c2cccc3ccc(Cl)c(c23)C(=O)N1O | 90% (active) |
| CC1=CC(C)(C)N(C(=O)CSc2nc3ccccc3s2)c2cc(C)ccc21 | 20% (inactive) |
| COc1ccc(Cl)cc1N(CC(=O)N1CCC(C)CC1)S(=O)(=O)c1ccc(C)c([N+](=O)[O-])c1 | 6% (inactive) |
| CCSCCOC(=O)C1=C(C)NC2=C(C(=O)CC(c3cccs3)C2)C1c1ccc(C)s1 (configuration not stated) | 11% (inactive) |
| COc1cccc(Nc2nc(-c3cc4cc(Br)ccc4oc3=O)cs2)c1 | 12% (inactive) |
| Cc1ccc(N2NC(=O)/C(=C/c3ccc(O)c([N+](=O)[O-])c3)C2=O)cc1 | 8% (inactive) |
| COc1ccc(-c2ccc(/C=N/n3cnnc3)o2)c([N+](=O)[O-])c1 | 14% (inactive) |
| O=C(/C=C/c1ccc(-c2ccc(Cl)c(Cl)c2)o1)c1ccco1 | 2% (inactive) |
| CC1=C(C#N)C(=O)NC(=O)/C1=C\c1ccc(-c2ccc(Cl)c(Cl)c2)o1 | 50% (active) |
| O=C(NCCOc1cccc2ccccc12)Nc1cc(F)c(F)cc1Cl | 0% (inactive) |
| Cc1ccc(S(=O)(=O)Nc2cc(C)c(O)c(S(=O)(=O)c3ccc(C)cc3)c2)cc1 | 18% (inactive) |
| N#C/C(=C/c1ccc(Cl)cc1)C(=O)Nc1ccc(O)cc1 | 60% (active) |
| COc1cc(/C=C2/C(=O)NC(=O)N(Cc3ccco3)C2=O)ccc1OCC(N)=O | 0% (inactive) |
| O=C(O)C1C2CC=CC2c2cc(Oc3ccccc3)cc3c2N1CC1CC=CC31 (configuration not stated) | 40% (inactive) |
| O=C(COC(=O)c1ccccc1I)c1ccc2c(c1)OCCO2 | 57% (active) |
| COc1ccc(N2CC(C(=O)N/N=C/c3ccc(OC)c(OC)c3)CC2=O)cc1 (configuration not stated) | 3% (inactive) |
| COc1ccc(/C=C2\SC(N)=NC2=O)cc1OC(=O)c1cccc2ccccc12 | 53% (active) |
| Nc1ccc(S(=O)(=O)O)c2cccc(S(=O)(=O)O)c12 | 6% (inactive) |
| CNC(=S)N/N=C/c1cccc(OCc2ccccc2F)c1 | 52% (active) |
| CN(c1ccc(C(=O)N2CCCC2)cc1)S(=O)(=O)c1ccccc1 | 5% (inactive) |
| O=C(O)c1ccc(Oc2ccc3c(c2)C(=O)N(c2ccc([N+](=O)[O-])cc2)C3=O)cc1 | 3% (inactive) |
| CCN1C(=O)/C(=C\c2cc(OC)ccc2O)SC1=S | 24% (inactive) |
| CCOc1ccc(C(=O)NC(=S)Nc2cc(-c3nc4ccc(C)cc4o3)ccc2Cl)cc1 | 29% (inactive) |
| COc1ccc(S(=O)(=O)N(Cc2ccccc2)c2ccccc2C(=O)NC(C)c2ccccc2)cc1 (configuration not stated) | 26% (inactive) |

| Structure (SMILES) | inhibition |
| --- | --- |
| O=C(/C=C/c1ccccc1)NC(=S)Nc1ccc(NC(=O)c2cccs2)cc1 | 62% (active) |
| COc1ccc(/C=C/C(=O)NC(=S)Nc2ccc(S(=O)(=O)N=C(N)N)cc2)cc1 | 57% (active) |
| COc1ccc(N=CC2=C(O)CC(c3ccccc3)CC2=O)cc1OC (configuration not stated) | 0% (inactive) |
| COc1cc2ccccc2cc1C(=O)NC(=S)Nc1cccc(-c2nc3ccccc3s2)c1C | 15% (inactive) |
| CCOc1ccc(N2C(=O)NC(=O)/C(=C\c3ccccc3)C2=O)cc1 | 0% (inactive) |
| COc1ccc(OC)c(NC(=O)c2ccc(Cl)cc2)c1 | 8% (inactive) |
| O=C1N=c2ccccc2=C1c1sc(=S)[nH]c1O | 6% (inactive) |
| CC(C)COc1ccc(C(=O)Nc2ccc(-c3nc4ccccc4o3)cc2)cc1 | 64% (active) |
| O=C(Nc1ccc2oc(-c3cccc(Cl)c3)nc2c1)c1cccc(F)c1 | 50% (active) |
| Cc1cccc(C)c1NC(=S)NC(=O)c1ccccc1 | 7% (inactive) |
| Cc1sc2nc(SCC(=O)NCCO)[nH]c(=O)c2c1C | 2% (inactive) |
| Cc1ccc2nc(-c3ccc(NC(=O)CCc4ccccc4)cc3)sc2c1 | 5% (inactive) |
| Cc1ccc(S(=O)(=O)/N=C2\C=CC(=O)C(Br)=C2)cc1 | 20% (inactive) |
| N=C1S/C(=C\c2ccc(-c3ccc([N+](=O)[O-])cc3)o2)C(=O)N1c1ccc2c(c1)OCO2 | 12% (inactive) |
| Cc1ccc(C)n1-c1ccc(Cl)cc1C(=O)O | 16% (inactive) |
| COc1ccc(Cl)cc1C(=O)Nc1sc(C)c(C)c1C#N | 74% (active) |
| Cc1ccc(P(=O)(c2ccc(C)cc2)C(C)(C)O)cc1 | 0% (inactive) |
| COc1ccc(NC(=O)C2CC(C)=C(C)CC2C(=O)O)cc1 (configuration not stated) | 2% (inactive) |
| Cc1cccc(C)c1OCCOc1ccc(C=C2C(=O)NC(=S)NC2=O)cc1 | 36% (inactive) |
| Cc1cc2nc(-c3cccc(NC(=O)/C=C/c4ccco4)c3)oc2cc1C | 12% (inactive) |
| CCCC1CCC(c2ccc(C(=O)CCN(C)C)cc2)CC1 (configuration not stated) | 25% (inactive) |
| COCCOC(=O)C1=C(C)NC(=S)NC1c1cc(OC)ccc1OC (configuration not stated) | 15% (inactive) |
| CCOc1ccc(C(=O)NCc2ccco2)cc1Br | 5% (inactive) |
| COc1cc(/C=C2\SC(=S)N(C3CCCCC3)C2=O)ccc1O | 8% (inactive) |
| CCc1ccc(C2Nc3ccccc3NC3=C2C(=O)CC(c2ccc(OC)cc2)C3)s1 (configuration not stated) | 7% (inactive) |

| Structure (SMILES) | inhibition |
| --- | --- |
| Cc1cc(NC(=O)c2ccc(I)cc2)ccc1NC(=O)c1ccccc1 | 50% (active) |
| O=C(N/N=C/c1ccccc1OC(=O)c1sc2ccccc2c1Cl)c1ccc([N+](=O)[O-])cc1 | 6% (inactive) |
| COc1ccc(N(CC(=O)NCCSCc2ccccc2Cl)S(C)(=O)=O)cc1 | 22% (inactive) |
| CCOc1ccc(NC(=O)CC2S/C(=N\N=C(/C)c3ccc(F)cc3)NC2=O)cc1 (configuration not stated) | 6% (inactive) |
| Cc1nn(CC(=O)Nc2ccc(Cl)cc2Cl)c(C)c1[N+](=O)[O-] | 0% (inactive) |
| O=C(c1c(F)cccc1F)N1CCN(c2cc(N3CCCC3)c(F)cc2[N+](=O)[O-])CC1 | 11% (inactive) |
| CC(C)(C)C1=CC(Cl)=C(C(C)(C)C)C(=O)C1=O | 5% (inactive) |
| Cc1ccc(NC(=S)NC(=O)/C=C/c2ccccc2)cc1C | 9% (inactive) |
| Cc1cc(C)c(C#N)c(SCC(=O)c2ccc(O)c(O)c2)n1 | 70% (active) |
| O=C1C(Cl)=C(Nc2cccc(Cl)c2)C(=O)N1c1cc(Cl)ccc1Cl | 0% (inactive) |
| Cc1sc2nc(SCC(N)=O)[nH]c(=O)c2c1C | 0% (inactive) |
| CCOc1ccc(-n2nc3cc(C)c(N)cc3n2)cc1 | 24% (inactive) |
| O=C(N1CCN(C(c2ccccc2)c2ccccc2)CC1)C12CC3CC(CC(C3)C1)C2 | 25% (inactive) |
| CC(=O)Oc1ccc(-c2cccc(C(=O)OC(C)C)c2)cc1 | 9% (inactive) |
| CSc1ccc(S(=O)(=O)N(CC(=O)NC2CCCCC2)c2ccc(C)cc2)cc1 | 13% (inactive) |
| O=C(Nc1ccc2nn(-c3ccc(F)cc3)nc2c1)c1ccc(Cl)c([N+](=O)[O-])c1 | 52% (active) |
| S=C(NCc1ccccc1)N/N=C/c1ccco1 | 22% (inactive) |
| CCOC(=O)c1c(NC(C)=O)sc2c1CCc1ccccc1-2 | 1% (inactive) |
| COc1ccc(C(=O)Nc2cccc(/C=C/C(=O)c3ccccc3)c2)cc1OC | 3% (inactive) |
| O=C(O)c1ccc(N/N=C/c2c(Cl)ccc(Cl)c2Cl)cc1 | 51% (active) |
| CCOc1cccc(C(=O)NC(=S)Nc2ccc(-c3nc4cc(CC)ccc4o3)cc2)c1 | 5% (inactive) |
| Cc1c(NC(=O)COc2ccc(Cl)cc2Cl)cccc1[N+](=O)[O-] | 15% (inactive) |
| O=C(Nc1ccc(Cl)c(-c2nc3ncccc3o2)c1)c1ccc(Cl)cc1Cl | 6% (inactive) |
| COc1ccc2c(c1)-c1c(ssc1=S)C(C)(C)N2C(=O)c1ccccc1OC | 60% (active) |
| COc1cc(CN2CCN(Cc3ccc4c(c3)OCO4)CC2)c([N+](=O)[O-])cc1OC | 6% (inactive) |

| Structure (SMILES) | inhibition |
| --- | --- |
| Cc1ccc2cccc(OS(=O)(=O)c3cc(Cl)ccc3C)c2n1 | 47% (inactive) |
| CC(=O)C1=C(O)C(=O)N(c2ccc(Br)cn2)C1c1ccc([N+](=O)[O-])cc1 (configuration not stated) | 0% (inactive) |
| COc1cccc(Nc2nnc(-c3cc4cc(OC)ccc4oc3=O)s2)c1 | 43% (inactive) |
| COc1ccc(/C=C2\SC(=S)NC2=O)cc1C | 65% (active) |
| Cc1ccc(-c2nc3ccccc3o2)cc1NC(=O)COc1ccccc1C | 50% (active) |
| OCCNCCCOc1cc(Cl)ccc1Cl | 8% (inactive) |
| O=C(/C=C\c1ccccc1)Nc1ccc2oc(-c3ccccc3)nc2c1 | 16% (inactive) |
| COC(=O)c1ccccc1NC(=O)COc1ccc(Cl)cc1C | 4% (inactive) |
| Cc1ccc(S(=O)(=O)/N=C2/C=C(Cl)C(=O)c3ccccc32)cc1 | 20% (inactive) |
| CCN1CCN(CC(=O)N/N=C/c2ccccc2)CC1 | 8% (inactive) |
| CCOc1ccccc1C(=O)Nc1cccc(OC)c1 | 11% (inactive) |
| COc1ccc(CCNC(=O)c2ccc(C#Cc3ccccc3)cc2)cc1OC | 8% (inactive) |
| Cc1cc(I)ccc1NC(=O)c1ccc(-c2ccccc2[N+](=O)[O-])o1 | 49% (inactive) |
| COc1ccc(N2C(=O)/C(=C\c3ccc(OC)c(O)c3)SC2=S)cc1 | 4% (inactive) |
| Cc1ccc(-c2nc3ccccc3o2)cc1NC(=O)Cc1ccccc1 | 18% (inactive) |
| O=C(N/N=C/c1ccc(O)c(O)c1O)c1ccc(Cl)cc1Cl | 61% (active) |
| O=C(Nc1ccccc1)c1ccc2c(c1)C(=O)N(c1cccc(N3C(=O)c4ccc(C(=O)Nc5ccccc5)cc4C3=O)n1)C2=O | 8% (inactive) |
| CCC1CCc2c(sc(N)c2C#N)C1 (configuration not stated) | 18% (inactive) |
| O=C(Nc1ccc2oc(-c3cc(Br)ccc3Cl)nc2c1)c1ccc([N+](=O)[O-])o1 | 20% (inactive) |
| O=C(NC(=S)Nc1ccc(O)c(-c2nc3ccccc3s2)c1)c1ccc(F)cc1 | 46% (inactive) |
| O=C(N=Nc1c(O)n(CN2CCCCC2)c2ccccc12)c1ccncc1 | 0% (inactive) |
| COC(=O)C1=C(C(=O)OC)SC(=C2C(=S)C(C)(C)Nc3ccc(C(c4ccccc4)(c4ccccc4)c4ccccc4)cc32)S1 | 53% (active) |
